PubChem BioAssay AID588726 (The Scripps Research Institute Molecular Screening Center, 2011)
In all, about 360,000 compounds went through this assay and about 8,200 (2.3%) were called active. Cut-off read from the data, not from the text of the source: active = inhibition above about 27%; inactive = the rest. The entries come from a sample that favours actives as a whole.

Each compound was assayed against Fructose-bisphosphate aldolase (Mycobacterium tuberculosis (strain ATCC 25618 / H37Rv)) (UniProt P9WQA3) (assay: Mtb FBA enzyme inhibitors, primary screen, biochemical, fluorescence, strain H37Rv (AID 588726;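 note: 0% = vehicle and 100% = reference inhibitor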)). Conditions: purified M. tuberculosis FBA, fluorescence read-out, at 1 µM, active compounds read high.
Fructose-bisphosphate aldolase (Mycobacterium tuberculosis (strain ATCC 25618 / H37Rv)), sequence (P9WQA3 whole entry, looked up): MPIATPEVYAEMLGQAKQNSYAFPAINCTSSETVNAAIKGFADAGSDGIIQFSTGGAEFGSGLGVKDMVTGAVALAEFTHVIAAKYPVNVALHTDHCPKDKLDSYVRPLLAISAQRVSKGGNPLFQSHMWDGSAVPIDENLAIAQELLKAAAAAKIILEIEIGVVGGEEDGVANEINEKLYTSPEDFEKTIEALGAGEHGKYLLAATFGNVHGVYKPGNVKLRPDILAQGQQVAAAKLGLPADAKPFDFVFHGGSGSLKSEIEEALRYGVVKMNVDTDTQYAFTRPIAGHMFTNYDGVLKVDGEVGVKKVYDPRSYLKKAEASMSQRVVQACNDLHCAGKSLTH
In the case of `Cc1cc(=O)oc2c(C)c(OCC(=O)N3CCN(Cc4ccc5c(c4)OCO5)CC3)ccc12`, the inhibition was 20.6% (inactive). `COc1cc(C2NC(=O)NC(c3ccccc3)=C2C(C)=O)c(Br)cc1OCC(N)=O` (centres undefined) was tested, and the inhibition was 1.26% (inactive). In the case of `CCC(=O)Nc1cccc(C2=NOC3(C2)C[C@@H](C(N)=O)N(C(=O)c2cc([N+](=O)[O-])cc([N+](=O)[O-])c2C)C3)c1` (some centres undefined), the inhibition was -2.54% (inactive). `COC(=O)c1onc(-c2c(OC)cc(OC)cc2OC)c1C(=O)OC` was tested, and the inhibition was -3.51% (inactive). `Cc1cc(C)cc(NC(=O)CSc2ccccc2)c1` was tested, and the inhibition was 70.8% (active). With `CCOC(=O)C1CCN(C(=O)/C=C/c2cc(OC)c(OC)c(OC)c2)CC1` the inhibition was 6.09% (inactive). `Cn1nccc1NS(=O)(=O)c1ccc(F)cc1` was tested, and the inhibition was -0.97% (inactive). With `CC1=CC2=NC(=O)CC(C)(C(=O)N(CC(=O)NC(C)(C)C)Cc3ccccc3)N2C=C1` (centres undefined) the inhibition was 39.1% (active). In the case of `OC[C@@H]1CN(Cc2cccs2)C[C@H](n2cnc3c(Nc4ccccc4)ncnc32)O1`, the inhibition was 44.8% (active). In the case of `CCOc1cc(C2C(C(=O)OC)=CN(C3CCCC3)C=C2C(=O)OC)cc(Br)c1O`, the inhibition was 9.72% (inactive). For `Cc1ccc(C(=O)NC2CCN(C(=O)Nc3ccccc3Cl)CC2)cc1`, the inhibition was -1.09% (inactive). With `COc1ccc2c(C)c(CCC(=O)NC3CC3)c(=O)oc2c1C` the inhibition was 162% (active). With `CCN1CCc2c(C#N)c(NCc3ccccc3)nc(NCCO)c2C1` the inhibition was 33.9% (active). For `CCOc1ccc(OCC)c(NC(=O)C(NS(=O)(=O)c2ccc3c(c2)oc(=O)n3C)C(C)C)c1` (centres undefined), the inhibition was 0.18% (inactive). For `CC(C)C(C)(C#N)NC(=O)CSc1nc2scc(-c3ccccc3)c2c(=O)[nH]1` (centres undefined), the inhibition was -1.25% (inactive). `O=C1/C(=C/c2coc3ccc(O)cc3c2=O)SC(=S)N1c1ccccc1` was tested, and the inhibition was -0.97% (inactive). In the case of `C=CCNC(=O)c1ccc2c3n(nc2c1)-c1ccc(C)cc1CO3`, the inhibition was 46.8% (active). With `CCN(CC)CCCNC(=O)COc1ccc2oc3c(c2c1)CCCC3` the inhibition was 0.55% (inactive). With `N#CCCN1CCN(S(=O)(=O)c2ccc(S(=O)(=O)NC3CC3)cc2)CC1` the inhibition was -0.2% (inactive). `CCOC(=O)c1cccc(NC(=O)CN2C(=O)C3CC=CCC3C2=O)c1` (centres undefined) was tested, and the inhibition was -2.2% (inactive). In the case of `Cc1ccc(-c2nc3ccccc3[nH]2)cc1N`, the inhibition was 176% (active). In the case of `O=C(OC1CCOC1=O)c1ccc(-c2nc3ccccc3s2)s1` (centres undefined), the inhibition was 36.7% (active). With `C=CCO/N=C/C1=C(O)C(C(=O)OC)C(C)(C)CC1=O` (centres undefined) the inhibition was 0.55% (inactive). In the case of `Cc1cc2oc3ccc(NCCC4CCCN4C)cc3c(=O)c2cc1C` (centres undefined), the inhibition was -0.55% (inactive). `Cc1ccc(S(=O)(=O)N(CCCN(C)C)Cc2ccc3c(c2)OCO3)cc1` was tested, and the inhibition was 1.83% (inactive). `CN1c2ccc(C=O)c3c(C=O)ccc(c23)N(C)C1(C)C` was tested, and the inhibition was 62.1% (active). With `COc1cccc(NC(=O)CN(C)C(=O)Cc2ccc(Cl)cc2Cl)c1` the inhibition was -2.96% (inactive). With `COCCN(CCOC)c1nc(N)c2c(N)nc3c(c2c1C#N)CC(=O)N3Cc1ccc(Cl)cc1` the inhibition was 32.8% (active). For `CCCn1c(=O)c(-c2ccccc2)c(O)c2ccccc21`, the inhibition was 35.6% (active). In the case of `Cc1ccccc1-c1csc(C(O)c2cccc(Cl)c2)n1` (centres undefined), the inhibition was -4.41% (inactive). With `Cc1c(NC(=O)C(C)OC(=O)c2ccccc2O)c(=O)n(-c2ccccc2)n1C` (centres undefined) the inhibition was -3.77% (inactive). With `COC(=O)C1NN=C(C(=O)c2ccc(Br)cc2)C1c1cccc(Br)c1` (centres undefined) the inhibition was -2.34% (inactive). In the case of `Cn1c(=O)c(C(=O)Nc2ncccn2)c(O)c2ccccc21`, the inhibition was 7.7% (inactive). In the case of `CCN1C(=O)CS/C1=N\c1nccs1`, the inhibition was -3.46% (inactive). For `CCOC(=O)C1CN(S(=O)(=O)c2ccc(OC)cc2)c2cc(Cl)ccc2O1` (centres undefined), the inhibition was 2.59% (inactive). For `Fc1ccc(/C=N/n2c(COc3ccccc3)n[nH]c2=S)cc1`, the inhibition was 2.47% (inactive). `CCOC(=O)Cc1cc(=O)[nH]c(=O)[nH]1` was tested, and the inhibition was 1.01% (inactive). For `CN(C)c1ccc(-c2nnc(-c3cccnc3)o2)cc1`, the inhibition was 14.1% (inactive). For `C=CCOc1cccc(CNCc2cccnc2)c1`, the inhibition was -1.51% (inactive). With `CC1C(C)N(C(=O)CCl)c2ccccc2N1C(=O)CCl` (centres undefined) the inhibition was -0.21% (inactive). `CCN(c1ccccc1)S(=O)(=O)c1ccc(NC(=O)C(C)(C)C)cc1` was tested, and the inhibition was 0.11% (inactive). In the case of `C=C(C)Cn1c(C)cc(C)c(S(=O)(=O)c2ccccc2C)c1=O`, the inhibition was -0.53% (inactive). With `Cc1ccc(C(=O)NNC(=O)OC(C)(C)C)c(Cl)c1` the inhibition was -0.17% (inactive). With `CCCCOc1ccc(-c2nnc(-c3ccco3)o2)cc1` the inhibition was 46.1% (active). With `COc1ccc(C(=O)OCC(=O)Nc2ccc3[nH]c(=O)[nH]c3c2)c(OC)c1OC` the inhibition was 5.97% (inactive). For `Cc1nn2c(=O)cc(COC(=O)c3ccc(NC(=O)C(C)(C)C)cc3)nc2s1`, the inhibition was -0.5% (inactive). In the case of `CCC(C)N(C(=O)Cn1nc(C)c([N+](=O)[O-])c1C)C1CCS(=O)(=O)C1` (centres undefined), the inhibition was 1.23% (inactive). With `CCOc1ccc(CCNC(=O)COC(=O)C2CCN(c3ccc(C(F)(F)F)cn3)CC2)cc1OCC` the inhibition was 2.79% (inactive). In the case of `CCOc1ccc2nc(NCCNC(=O)C(C)(C)C)c(C)cc2c1`, the inhibition was 26.1% (inactive). For `O=C(NCc1cccnc1)c1cc(C2CCCN(C(=O)C3CCCCC3)C2)on1` (centres undefined), the inhibition was 1.09% (inactive). With `CCN1CCCC1Cn1cnc2c([nH]c3cc(OC)ccc32)c1=O` (centres undefined) the inhibition was 1.27% (inactive). In the case of `C[C@@H](C(=O)Nc1ccc2ccccc2c1)[C@@H]1C[C@@]1(C)[C@@H](NC(=O)c1cccnc1)c1ccccc1`, the inhibition was -0.2% (inactive). In the case of `CCCC/C=C/c1cccc2nncn12`, the inhibition was 27.5% (active). With `CCc1cc(=O)oc2c(C)c(OCC(=O)N3CC[C@@]4(O)CCCC[C@H]4C3)ccc12` the inhibition was 36.8% (active). With `COc1cccc(CN2CCN(Cc3ccc4cccc(F)c4n3)CC2CCO)c1` (centres undefined) the inhibition was 2.17% (inactive). In the case of `CCOC(=O)c1ccc(CS(=O)c2ccc(Cl)cc2)o1` (centres undefined), the inhibition was -0.81% (inactive). `O=C(COC(=O)CCCN1C(=O)c2cccc3cccc(c23)C1=O)NC1CCS(=O)(=O)C1` (centres undefined) was tested, and the inhibition was 45.1% (active). For `Cc1cc(C(=O)N2CCC(C(=O)O)CC2)c(C(F)(F)F)o1`, the inhibition was -0.52% (inactive). For `Cc1cccc(NC(=O)Cc2ccc(Br)cc2)n1`, the inhibition was -1.42% (inactive). With `N#Cc1c(-c2ccccc2)c(-c2ccccc2)n[nH]c1=O` the inhibition was -6.25% (inactive). For `C[C@H]1CN([C@@H](C)CO)C(=O)c2cc(-c3cccc(F)c3)cnc2O[C@@H]1CN(C)S(C)(=O)=O`, the inhibition was 2.59% (inactive). For `CCN1C(=O)N[C@@H](c2ccccc2)[C@H](C(C)=O)[C@H]1C`, the inhibition was 1.5% (inactive). In the case of `Cc1ccc(NC(=O)CN2CCc3ccccc3C2)cc1C`, the inhibition was 0.22% (inactive). In the case of `O=C(NCCCN1CCOCC1)c1ccccc1NS(=O)(=O)c1ccc(Br)cc1`, the inhibition was 0.43% (inactive). `O=C(CCC1CCN(C(=O)c2cccc(Cl)c2F)CC1)Nc1ccccc1` was tested, and the inhibition was -0.26% (inactive). `O=c1c2c(nc3cc(-c4cccc(Cl)c4)[nH]n13)CCCC2` was tested, and the inhibition was 3.87% (inactive). With `O=C(COC(=O)CNS(=O)(=O)c1ccc(F)c(F)c1F)NC1CCCC1` the inhibition was -3.58% (inactive). For `COc1ccc(CCNC(=O)c2cc3sccc3n2C)cc1OC`, the inhibition was 6.99% (inactive). `COc1ccc(-c2ccc(CCC(=O)O)n2-c2ccc(O)cc2)cc1` was tested, and the inhibition was -1.15% (inactive). `CN(CCc1ccccn1)C(=O)CCC1CCCN(Cc2ccccc2OC(F)F)C1` (centres undefined) was tested, and the inhibition was 5.01% (inactive). With `CCCCC[C@@H]1C=C(C(=O)OCC)[C@H](c2ccccc2)N1S(=O)(=O)c1ccc(C)cc1` the inhibition was -1.47% (inactive). In the case of `O=S(=O)(/C=C/c1ccccc1)NCCc1ccccn1`, the inhibition was 1.96% (inactive). `COc1cccc2cc(C(=O)N3CCN(C(=O)c4ccccc4)CC3)c(=O)oc12` was tested, and the inhibition was -2.27% (inactive). For `CC(=O)Nc1ccc(Nc2ncnc3c2nnn3Cc2ccccc2Cl)cc1`, the inhibition was 2.68% (inactive). In the case of `COC(=O)C1=C(C)N(C)C(=S)NC1c1cc(OC)ccc1OC` (centres undefined), the inhibition was 2.6% (inactive). For `COc1ccc(N2CCN(C(=S)Nc3ccc(S(N)(=O)=O)cc3)CC2)cc1`, the inhibition was -1.46% (inactive). For `CCOc1ccccc1N(CC(=O)NC1CCCCC1)C(=O)CCCC(=O)Nc1ccccn1`, the inhibition was -0.58% (inactive). For `CC1(C(=O)NCc2ccco2)Cc2c(-c3ccc4c(c3)OCO4)ccnc2O1` (centres undefined), the inhibition was 46.9% (active). With `COCCCNC(=O)c1ccc(-c2c(C)noc2C)c2ccoc12` the inhibition was 1.17% (inactive). In the case of `CC1CN(/C=C/C(=O)C(F)(F)F)CC(C)O1` (centres undefined), the inhibition was -2.87% (inactive). With `COc1ccc(Cc2nnnn2CC(=O)O)cc1` the inhibition was 0.07% (inactive). In the case of `COc1ccc(-c2nc(CS(=O)CC(=O)NCc3ccccn3)c(C)o2)cc1` (centres undefined), the inhibition was 4.79% (inactive). With `O=C1CC2(CCCC2)Oc2ccc(Cl)cc21` the inhibition was 2.17% (inactive). With `Cn1cncc1COC(=O)c1ccc(Cl)cc1` the inhibition was 3.05% (inactive). In the case of `Cc1ccc(S(=O)(=O)N2CCN(C(=O)CSc3cc(C)ccc3C)CC2)c(C)c1`, the inhibition was 29.2% (active). With `CCNC(=S)N(CCN(CC)CC)Cc1cc2cc3c(cc2[nH]c1=O)OCO3` the inhibition was 32.3% (active). `Nc1nc2cc(Cl)ccc2n1N` was tested, and the inhibition was 1.5% (inactive). For `C=CCn1cc(-c2cccc(C(F)(F)F)c2)cc(C#N)c1=O`, the inhibition was 47.4% (active). In the case of `CCN(CC)C(=O)Oc1ccc(Br)cc1C(=O)Nc1ccc(F)c(Cl)c1`, the inhibition was -6.9% (inactive). With `CN(C(=O)COc1ccccc1)c1nnc(-c2ccncc2)s1` the inhibition was 53.2% (active). For `Fc1ccc(CSc2nnc(-c3cc4c(s3)-c3ccccc3CC4)o2)cc1`, the inhibition was 154% (active). In the case of `CS(=O)(=O)Nc1ccc(C(=O)N2CCCC2)cc1`, the inhibition was 4.14% (inactive). In the case of `COc1ccccc1NC(=O)N(O)C1(C#N)CCCCC1`, the inhibition was 1.6% (inactive). `OC(c1ccc(Cl)c(F)c1)c1ncc(-c2ccccc2Cl)[nH]1` (centres undefined) was tested, and the inhibition was -1.69% (inactive).
